Sm TGR inh = inhibitors of Schistosoma mansoni thioredoxin glutathione reductase; Q962Y6; purified TGR, DTNB reduction, TNB absorbance 405 nm; Potency, µM (top dose mostly 114 µM), without a hit: at the highest dose activity change, negative = inhibition, actives largely listed as inhibitors; 3% of 360,000 active; AID 485364; further: nearly all actives have a fitted effect of over 60% in size
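First, TGR (20 nM dispensed) and NADPH were mixed with compound. Second, a 15 min room-temperature incubation followed. Third, further NADPH and then DTNB were added to start the reaction. Finally, TNB absorbance was monitored kinetically.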
AmpC inh no detg = blocks E. coli AmpC beta-lactamase in detergent-free assay. AmpC nitrocefin hydrolysis, absorbance 480 nm, 0.0001% Triton. Potency, µM (titrated, usually from 57.1 µM), for inactives: at the top dose activity change, negative = inhibition, hits mostly inhibitors. 0.52% of 330,000 active;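 further: plate controls were no compound for no effect and no enzyme for full effect; nearly all actives have a fitted effect of over 20% in size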
Target sequence (P00811 whole entry, looked up): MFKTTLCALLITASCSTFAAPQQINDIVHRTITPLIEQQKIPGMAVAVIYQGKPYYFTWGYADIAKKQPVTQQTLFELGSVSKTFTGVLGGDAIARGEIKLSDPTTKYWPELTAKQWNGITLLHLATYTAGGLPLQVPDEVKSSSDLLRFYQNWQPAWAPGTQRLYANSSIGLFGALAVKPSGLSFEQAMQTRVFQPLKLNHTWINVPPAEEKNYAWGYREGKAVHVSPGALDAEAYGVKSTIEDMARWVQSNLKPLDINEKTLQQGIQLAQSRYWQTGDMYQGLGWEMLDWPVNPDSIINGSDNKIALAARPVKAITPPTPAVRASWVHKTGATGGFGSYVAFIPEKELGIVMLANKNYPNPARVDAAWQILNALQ
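AmpC (5.3 nM in the dispensed reagent) in 20 mM phosphate pH 7.0 with 0.01% (detergent screen) or 0.0001% Triton X-100 was preincubated with compounds for 15 min at room temperature. Nitrocefin was then added from an 800 uM solution, and hydrolysis was followed at 480 nm.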
AmpC detergent = inhibitors of E. coli AmpC beta-lactamase with detergent | P00811 | AmpC hydrolysis of nitrocefin, absorbance 480 nm, 0.01% Triton | Potency, µM (series often up to 114 µM), for the others: at the highest dose activity change, negative = inhibition, actives largely listed as inhibitors | 0.041% of 370,000 active | AID 485294;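 further: 0% = no-compound wells and -100% = no-enzyme wells; nearly all actives have a fitted effect of over 25% in size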
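20 mM phosphate pH 7.0 + 0.01% (detergent screen) or 0.0001% Triton X-100; 5.3 nM AmpC reagent; cpd preinc 15 min RT; nitrocefin (800 uM stock) to start; A480 q20 s × 4 min; Activity was normalised to no-enzyme and no-compound control wells.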
FBPA Giardia inh = inhibitors of Giardia lamblia fructose-1,6-bisphosphate aldolase | A8B2U2 | purified Giardia FBPA | Potency, µM (doses to about 59.6 µM), without a hit: at the top dose activity, negative = inhibition, most hits filed as inhibitors | 0.71% of 290,000 active | AID 2451; further: nearly all actives have a fitted effect of over 55% in size
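40 nM FBPA preincubated 10 min at RT with compound (up to 57.5 uM final), then substrate plus GAPDH/TPI/NAD/arsenate coupling and diaphorase/resazurin added. Fluorescence read after 20 min at RT, 525/598 nm.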
RE007 growth inh = less growth of the S. pombe RE007 Vpr strain. 0.21% of 360,000 active. S. pombe RE007 Vpr strain, BacTiter-Glo ATP luminescence, 24 h. Potency, µM (doses to about 92.2 µM), without a hit: at the highest dose activity change, negative = less growth, usual class: inhibitors; active means well fitted falling curve with a large enough effect; inconclusive means small, poorly fitted or top-dose-only effect; inactive means no such curve, though single readings can be large or run the other way; further: nearly all actives have a fitted effect of over 50% in size
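Fission yeast RE007 carrying one integrated HIV-1 vpr copy, seeded at OD 0.01 in PMG+AL medium with 23 nL pinned compound. Grown 24 h at 30 degrees; viability read by BacTiter-Glo luminescence after 5 min.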
* marks the source's active call; other numbers are inactive results; ? = inconclusive; / = not tested or not shown. This is a sample that favours compounds with a hit; in the whole collection about 3.4% have one here. Unless noted, the call rests on the fitted dose curve; in most records, active means well fitted curve in the direction sought with a large enough effect; inconclusive means small, poorly fitted or top-dose-only effect, or another doubt; inactive means no such curve, though single readings can be large; an effect the other way counts as inactive or inconclusive. Unless noted, on the % scale 0 is the no-effect control and ±100 the full control effect; potency means the concentration at half of the fitted maximal effect.

SMILES	Sm TGR inh	AmpC inh no detg	AmpC detergent	FBPA Giardia inh	RE007 growth inh
CN(C)S(=O)(=O)c1cc(NC2CC(=O)N(c3ccc(F)cc3)C2=O)ccc1Cl (centres undefined)	25.1µM*	-44.1%	-12.1%	-0.2%	-5.2%
COc1ccc(-n2cc(-c3ccccc3)c3c(NC4CCCCC4)ncnc32)cc1	-2.8%	/	-5.4%	/	/
CC1NC(=O)NC1CCCCCC(=O)NCCc1ccccc1 (centres undefined)	31.6µM*	87.8%	-13.5%	-5.7%	12.7%
O=C(Oc1cc(=O)oc2c1c(=O)n1c3c(cccc23)CC1)c1ccc(F)cc1	25.1µM*	-9.8%	?	-15.3%	2.3%
CCC(C)(C)NC(=O)C(c1ccc(OC)cc1)N(CCOC)C(=O)CCC(=O)Nc1nccs1 (centres undefined)	/	23.6%	2.1%	-0.3%	-9.0%
COc1cc(/C=C2\CC/C(=C\c3cc(OC)c(OC)c(OC)c3)C2=O)cc(OC)c1OC	-15.9%	-30.5%	4.2%	-2.0%	4.4%
CCOC(=O)c1c(CSc2ccccc2)n(C)c2ccc(O)c(CN3CCN(C)CC3)c12	17.8µM*	131.9%	-3.6%	-7.7%	-9.7%
CCCN(CCC)CCCNC(=O)c1cc2c(=O)n(C)c3ccccc3c2s1	10µM*	/	3.4%	/	/
Cc1c(C(=O)NCCSCc2c(F)cccc2Cl)cnn1-c1ccc(F)cc1	-2.7%	-14.4%	5.8%	-6.4%	-6.8%
COC(=O)c1c(C)[nH]c(O)c1C=Nc1ccc(C#N)cc1	12.6µM*	-22.7%	2.3%	15.8µM*	11.1%
C=C1N(C)c2cc([N+](=O)[O-])c(N)cc2C1(C)C	20µM*	-42.2%	2.7%	4.46µM*	-27.5%
O=C(CC1C(=O)NCCN1Cc1ccc(F)cc1Cl)NCc1ccon1 (centres undefined)	12.6µM*	-8.3%	-1.0%	/	0.1%
CCCOc1ccc(C(=O)NNC(=S)NC(=O)c2ccccc2)cc1	6.2%	-46.0%	-4.1%	?	/
CCc1ccccc1Nc1cc(C(=O)NCc2ccc(C)cc2)c2ccccc2n1	-1.4%	/	7.7%	/	/
COC(=O)CCCNC(=O)OCc1ccc([N+](=O)[O-])cc1	3.4%	5.3%	-14.4%	0.0%	0.9%
N#C/C(N=Nc1ccccc1O)=N\Nc1ccccc1O	-28.2%	-41.5%	-13.0%	/	11.2µM*
CCOC(=O)c1c(NC(N)=O)sc(C)c1C	-20.8%	-9.4%	0.7%	-2.6%	-3.9%
Cc1ccc(OCc2nnc(SCC(=O)Nc3cc(C)on3)n2C)cc1	-3.2%	-19.5%	-4.1%	3.4%	-12.7%
COc1ccccc1/C=C/C(=O)c1c2c(c(C)[nH]c1=O)CCCC2	44.7µM*	-18.7%	-7.3%	-26.5%	9.2%
COc1ccc(N2CCN(CC(=O)c3ccc(O)c(C)c3O)CC2)cc1	?	-4.6%	-9.2%	-4.6%	-8.1%
COc1ccc(OC)c(C2=NO[C@@](CC(=O)O)(C(=O)Nc3ccc4c(c3)OCCO4)C2)c1	12.6µM*	-18.0%	-9.0%	-8.7%	11.4%
CCCCOc1ccc(C(=O)N/C(=C/c2cccc([N+](=O)[O-])c2)C(=O)O)cc1	?	0.2%	3.7%	28.6%	17.9%
CC(C)c1onc(C(=O)NC(C)c2ccccc2)c1[N+](=O)[O-] (centres undefined)	39.8µM*	-12.2%	5.0%	2.0%	12.1%
CCCSc1nc2c(c(=O)[nH]1)C(c1ccc(F)cc1F)CC(=O)N2 (centres undefined)	-3.4%	/	1.3%	/	/
COc1cc(CN2CCCC(C(=O)c3sccc3C)C2)cc(OC)c1O (centres undefined)	15.8µM*	-19.1%	-0.2%	?	-15.8%
CN(Cc1cnn(C)c1)C(=O)CC1C(=O)NCCN1Cc1cccc(Oc2ccccc2)c1 (centres undefined)	39.8µM*	109.8%	0.7%	-11.8%	6.0%
CN(Cc1nccn1C)C(=O)CC1C(=O)NCCN1Cc1cccc(Oc2ccccc2)c1 (centres undefined)	-29.3%	92.7%	5.5%	-15.9%	-6.5%
